This note sets out measurements from PubChem BioAssay (Tox21).

Where “and” joins values, the source holds several entries; their conditions need not be identical. Equal values may be shown once. Records with an inconclusive call do not appear. A call without a number means that no potency is given here. Unmarked numbers belong to inactive results. Calls of active or inactive are those of the source. Calls follow the shape of the dose curve; as a rule, active = well fitted activation curve with a large enough effect in the repeat runs; inconclusive = weak or mixed curves; inactive = no such curve, though single readings can be large or run the other way.
Potency is read from the fitted curve at half-maximal effect.

Aryl hydrocarbon receptor (Homo sapiens), sequence (P35869 whole entry, looked up): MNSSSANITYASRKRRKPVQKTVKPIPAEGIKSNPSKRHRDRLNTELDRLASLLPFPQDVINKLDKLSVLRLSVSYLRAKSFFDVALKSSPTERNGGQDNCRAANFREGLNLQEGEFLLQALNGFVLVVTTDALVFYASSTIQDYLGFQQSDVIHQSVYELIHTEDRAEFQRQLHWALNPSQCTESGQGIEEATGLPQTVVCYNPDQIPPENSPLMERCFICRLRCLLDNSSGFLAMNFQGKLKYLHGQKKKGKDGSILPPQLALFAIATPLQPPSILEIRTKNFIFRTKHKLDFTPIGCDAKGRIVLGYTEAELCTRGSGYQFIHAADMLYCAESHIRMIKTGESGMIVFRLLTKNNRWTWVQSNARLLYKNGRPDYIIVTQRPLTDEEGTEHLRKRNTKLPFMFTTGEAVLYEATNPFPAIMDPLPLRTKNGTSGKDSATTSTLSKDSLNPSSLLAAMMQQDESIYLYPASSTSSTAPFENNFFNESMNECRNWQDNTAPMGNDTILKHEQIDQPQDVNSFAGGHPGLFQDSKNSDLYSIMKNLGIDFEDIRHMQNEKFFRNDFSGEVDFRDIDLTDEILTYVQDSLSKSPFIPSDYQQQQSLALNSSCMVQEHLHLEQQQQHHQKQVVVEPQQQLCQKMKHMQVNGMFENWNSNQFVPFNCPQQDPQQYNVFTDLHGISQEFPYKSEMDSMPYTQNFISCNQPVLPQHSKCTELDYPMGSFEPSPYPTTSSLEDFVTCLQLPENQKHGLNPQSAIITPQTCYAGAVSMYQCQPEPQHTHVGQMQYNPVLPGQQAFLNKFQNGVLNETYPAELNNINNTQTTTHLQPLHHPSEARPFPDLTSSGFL

This experiment addresses Aryl hydrocarbon receptor (Homo sapiens) (UniProt P35869). In words: qHTS assay to identify small molecule that activate the aryl hydrocarbon receptor (AhR) signaling pathway (AID 743085). Also: nearly all actives have a fitted effect of over 15% in size.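 As to activation: HG2L7.5c1 human HepG2 liver cells with stably integrated DRE-driven firefly reporter.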 The settings on record: HepG2 AhR-luc (HG2L7.5c1), luciferase, 24 h; series mostly up to 70.3 µM. From the text:
U.S. Tox21 Program National Center for Advancing Translational Sciences [NCATS] NIH Chemical Genomics Center [NCGC] U.S. Environmental Protection Agency [EPA] National Institutes of Environmental Health Sciences [NIEHS] National Toxicology Program [NTP] U.S. Food and Drug Administration [FDA] Tox21 Assay overview: The Aryl hydrocarbon Receptor (AhR), a member of the family of basic helix-loop-helix transcription factors, is crucial to adaptive responses to environmental changes. AhR mediates cellular responses to environmental pollutants such as aromatic hydrocarbons through induction of phase I and II enzymes but also interacts with other nuclear receptor signaling pathways. A cell based HepG2-AhR-luc assay (HG2L7.5c1 cell line, developed by Dr. Michael S. Denison, University of California at Davis, was used to assess the activation of AhR. HepG2 (human hepatocellular carcinoma) cells were stably transfected with an Ah receptor-responsive firefly luciferase reporter gene plasmid containing 20 dioxin responsive elements and luciferase reporter gene. Increased luciferase activity can be used to identify the compounds that induce AhR activation.
Tox21 Assay Protocol Summary: 4000 cells in 5 uL/well were dispensed into white wall/solid bottom 1536-well plates using a Multidrop Combi (Thermo Fisher Scientific Inc., Waltham, MA) dispenser. After the assay plates were incubated at 37C for 5 h, 23 nL of compound or DMSO vehicle was transferred to the assay plates by a pintool station (Kalypsys, San Diego, CA). The plates were incubated at 37C for 24 hr. After 1 ul/well of CellTiter-Fluor reagent (Promega, Madison, WI) was added into the assay plates using a Flying Reagent Dispenser (FRD) (Aurora Discovery, CA), the assay plates were incubated at 37C for 30 min. The fluorescence intensity in the plates was measured using a ViewLux plate reader (PerkinElmer, Shelton, CT), followed by the addition of 4 uL of ONE-Glo Luciferase Assay reagent (Promega) using an FRD (Aurora Discovery). After the assay plates were incubated at room temperature for 30 min, luminescence intensity was measured using a ViewLux plate reader (Perkin Elmer).
As to `Oc1c(I)cc(Cl)c2cccnc12`, the Potency is 944 nM (active) and 61 µM (active).

As to `O=C(O)c1cccc(C(F)(F)F)c1`, the Potency entry is “inactive”.

For `ClCCl`, the Potency entry was “inactive”.

Take `COCCOc1cc2cc(C(=O)NC3CCN(C(C)C)CC3)n(CC(=O)Nc3ccc(Cl)cn3)c2cn1`: the Potency is 48 µM (active).

As for `COc1cc(S(=O)(=O)O)c(C)cc1N=Nc1c(O)ccc2cc(S(=O)(=O)O)ccc12`, the Potency result is “inactive”.

Regarding `CC[C@H](C)COC(=O)/C=C/c1ccc(N=Cc2ccc(OC)cc2)cc1`, the Potency result was “inactive”.

Take `C=C(CC)C(=O)c1ccc(OCC(=O)O)c(Cl)c1Cl`: the Potency entry is “inactive”.

Take `O=C(O)O`: the activation is -1.17% [at 8.47 µM].

For the molecule `Cl[Si](Cl)(c1ccccc1)c1ccccc1`, the Potency entry was “inactive”.

As to `OC[C@@H](O)[C@@H](O)CO`, the Potency result is “inactive”.

For the molecule `CN(C)Cc1ccccc1O`, the Potency result was “inactive”.

As to `Cc1c(F)c(N2CCNC(C)C2)cc2c1c(=O)c(C(=O)O)cn2C1CC1` (stereo not given), the Potency result was “inactive”.

As to `CCCCC/C=C\C/C=C\CCCCCCCC(=O)O`, the Potency entry was “inactive”.

Turning to `CCc1ccc(Br)cc1`, the Potency result was “inactive”.

With `CC(=O)Oc1cc2c(s1)CCN(C(C(=O)C1CC1)c1ccccc1F)C2` (stereo not given), the Potency entry was “inactive”.

In the case of `COc1ccc(-c2coc3cc(O)ccc3c2=O)cc1`, the Potency was 6.86 µM (active).

On to `CC1(C)CCC[C@]2(C)[C@H]3CCO[C@]3(C)CC[C@@H]12`, for which the Potency entry is “inactive”.

For the molecule `CC[N+](CC)(CC)CCOC(=O)C(C1CCCC1)C1CCCC1`, the Potency result was “inactive”.

For the molecule `C=CCn1c(=O)n(CC=C)c(=O)n(CC=C)c1=O`, the Potency result is “inactive”.

Consider `CC1=CCC(=C(C)C)CC1`, for which the Potency result is “inactive”.

Regarding `COc1c(C)c2c(c(O)c1C/C=C(\C)CCC(=O)OCCN1CCOCC1)C(=O)OC2`, the Potency result is “inactive”.

With `Nc1nc(-c2ccccc2)cs1`, the Potency was 24.3 µM (active).

On to `CCCCCCCCCCCCCCCC[N+](C)(C)CC`, for which the Potency entry was “inactive”.

In the case of `CCCCCc1ccc(Cl)cc1`, the Potency result was “inactive”.

In the case of `CCCCCCCC`, the Potency result is “inactive”.

As for `Cc1ccc(C)cc1`, the Potency entry is “inactive”.

Take `OC/C=C/CO`: the Potency result is “inactive”.

In the case of `O=C(O)CCN(C1(C(=O)NO)CCCC1)S(=O)(=O)c1ccc(Oc2ccc(F)cc2)cc1`, the Potency entry is “inactive”.

In the case of `O=C1C(c2[nH]c3ccc(S(=O)(=O)O)cc3c2O)=Nc2ccc(S(=O)(=O)O)cc21`, the Potency entry is “inactive”.

For `Nc1ccc(C(=O)O)c(O)c1`, the Potency result was “inactive”.

`CCCCC(CC)CN1CN(CC(CC)CCCC)CC(C)(N)C1` (stereo not given): the Potency entry is “inactive”.

For the molecule `CC(C)(C)NSc1nc2ccccc2s1`, the Potency is 27.8 µM (active).

Turning to `CCCC[P+](C)(CCCC)CCCC`, the Potency entry was “inactive”.

For `CCCC1CCC(=O)CC1`, the Potency result was “inactive”.

With `O=C(Nc1ccc2c(O)c(N=Nc3ccc(N=Nc4ccc(S(=O)(=O)O)cc4)cc3)c(S(=O)(=O)O)cc2c1)c1ccccc1`, the Potency entry is “inactive”.

As for `Nc1nc(N)nc(-c2cc(Cl)ccc2Cl)n1`, the Potency entry is “inactive”.

`C=CC(=O)OCCOC(=O)C=C`: the Potency entry was “inactive”.

Consider `CC(C)Cn1cnc2c(N)nc3ccccc3c21`, for which the Potency was 9.44 µM (active).

For the molecule `CC(C)CCCCCOC(=O)CCS`, the Potency entry was “inactive”.

As to `CC1=Nc2ccccc2C1(C)C`, the Potency entry is “inactive”.
